Results as given in the supplement of paper PMC11732987, “Enantioselective OTUD7B fragment discovery through chemoproteomics screening and high-throughput optimisation” (Communications Chemistry, 2025).

How the values were obtained:
Test in all cases: log2 ratio of Biotin-Ahx-Ub-VS probe labelling (fragment/DMSO); higher = less target engagement (more negative = stronger competition), active = hit call of the paper (q ≤ 0.05, log2 ratio ≤ -1)
Conditions in all cases: compound concentration: 200 uM; treatment time: 3 h
USP42 = biological target: T1, USP42 (UniProt Q9H9J4)
T1 sequence (whole entry): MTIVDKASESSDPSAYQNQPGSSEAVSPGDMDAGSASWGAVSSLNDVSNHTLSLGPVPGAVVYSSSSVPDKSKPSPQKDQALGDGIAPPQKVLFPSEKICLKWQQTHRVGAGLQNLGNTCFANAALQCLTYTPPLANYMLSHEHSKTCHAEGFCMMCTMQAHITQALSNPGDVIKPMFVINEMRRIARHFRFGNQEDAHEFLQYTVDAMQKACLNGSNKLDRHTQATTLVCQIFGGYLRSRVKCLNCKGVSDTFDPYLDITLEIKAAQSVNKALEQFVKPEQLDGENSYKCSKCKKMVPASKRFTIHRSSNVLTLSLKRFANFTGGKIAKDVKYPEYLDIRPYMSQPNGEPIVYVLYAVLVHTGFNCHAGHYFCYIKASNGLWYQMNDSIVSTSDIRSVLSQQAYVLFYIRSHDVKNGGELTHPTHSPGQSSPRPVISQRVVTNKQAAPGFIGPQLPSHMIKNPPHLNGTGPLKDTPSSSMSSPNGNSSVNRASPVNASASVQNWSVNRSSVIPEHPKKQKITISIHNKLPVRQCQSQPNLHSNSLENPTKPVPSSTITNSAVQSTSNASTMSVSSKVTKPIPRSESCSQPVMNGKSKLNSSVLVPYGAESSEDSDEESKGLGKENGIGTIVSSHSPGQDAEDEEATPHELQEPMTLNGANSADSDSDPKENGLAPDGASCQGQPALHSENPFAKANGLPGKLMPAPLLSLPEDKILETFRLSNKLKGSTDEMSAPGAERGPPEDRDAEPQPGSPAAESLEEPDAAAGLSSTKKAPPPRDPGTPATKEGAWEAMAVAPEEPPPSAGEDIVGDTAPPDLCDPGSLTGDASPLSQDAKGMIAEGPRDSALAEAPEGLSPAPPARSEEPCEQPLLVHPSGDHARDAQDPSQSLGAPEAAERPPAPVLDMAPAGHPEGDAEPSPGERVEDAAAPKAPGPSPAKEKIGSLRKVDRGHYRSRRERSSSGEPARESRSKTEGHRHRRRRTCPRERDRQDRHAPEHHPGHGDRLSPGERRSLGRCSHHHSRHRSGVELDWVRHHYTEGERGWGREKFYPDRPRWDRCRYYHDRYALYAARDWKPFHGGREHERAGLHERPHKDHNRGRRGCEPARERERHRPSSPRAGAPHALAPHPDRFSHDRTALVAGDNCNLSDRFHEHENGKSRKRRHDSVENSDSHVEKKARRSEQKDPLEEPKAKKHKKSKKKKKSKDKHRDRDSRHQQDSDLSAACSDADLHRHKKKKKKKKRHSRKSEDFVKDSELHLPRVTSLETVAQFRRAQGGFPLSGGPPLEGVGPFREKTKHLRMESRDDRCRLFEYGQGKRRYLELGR
Procedure, shortened: (§1)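 HEK293T lysate (495 µg per sample, in Tris/CHAPS/IGEPAL buffer with protease inhibitors) was treated in triplicate with fragment at 200 µM or with DMSO for 3 h. It was then treated with Biotin-Ahx-Ub-VS (0.5 µM final) for 1 h. Labelled DUBs were NeutrAvidin-enriched, digested with LysC and trypsin, and run by diaPASEF LC-MS/MS. Spectronaut label-free quantities were global-median-normalised. Values are average log2 ratios fragment/DMSO by unpaired t-test, using proteins with ≥2 unique peptides.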

USP46 = USP46 (UniProt P62068)
Procedure, shortened: as §1

USP47 = biological target: T2, USP47 (UniProt Q96K76)
T2 sequence (whole entry): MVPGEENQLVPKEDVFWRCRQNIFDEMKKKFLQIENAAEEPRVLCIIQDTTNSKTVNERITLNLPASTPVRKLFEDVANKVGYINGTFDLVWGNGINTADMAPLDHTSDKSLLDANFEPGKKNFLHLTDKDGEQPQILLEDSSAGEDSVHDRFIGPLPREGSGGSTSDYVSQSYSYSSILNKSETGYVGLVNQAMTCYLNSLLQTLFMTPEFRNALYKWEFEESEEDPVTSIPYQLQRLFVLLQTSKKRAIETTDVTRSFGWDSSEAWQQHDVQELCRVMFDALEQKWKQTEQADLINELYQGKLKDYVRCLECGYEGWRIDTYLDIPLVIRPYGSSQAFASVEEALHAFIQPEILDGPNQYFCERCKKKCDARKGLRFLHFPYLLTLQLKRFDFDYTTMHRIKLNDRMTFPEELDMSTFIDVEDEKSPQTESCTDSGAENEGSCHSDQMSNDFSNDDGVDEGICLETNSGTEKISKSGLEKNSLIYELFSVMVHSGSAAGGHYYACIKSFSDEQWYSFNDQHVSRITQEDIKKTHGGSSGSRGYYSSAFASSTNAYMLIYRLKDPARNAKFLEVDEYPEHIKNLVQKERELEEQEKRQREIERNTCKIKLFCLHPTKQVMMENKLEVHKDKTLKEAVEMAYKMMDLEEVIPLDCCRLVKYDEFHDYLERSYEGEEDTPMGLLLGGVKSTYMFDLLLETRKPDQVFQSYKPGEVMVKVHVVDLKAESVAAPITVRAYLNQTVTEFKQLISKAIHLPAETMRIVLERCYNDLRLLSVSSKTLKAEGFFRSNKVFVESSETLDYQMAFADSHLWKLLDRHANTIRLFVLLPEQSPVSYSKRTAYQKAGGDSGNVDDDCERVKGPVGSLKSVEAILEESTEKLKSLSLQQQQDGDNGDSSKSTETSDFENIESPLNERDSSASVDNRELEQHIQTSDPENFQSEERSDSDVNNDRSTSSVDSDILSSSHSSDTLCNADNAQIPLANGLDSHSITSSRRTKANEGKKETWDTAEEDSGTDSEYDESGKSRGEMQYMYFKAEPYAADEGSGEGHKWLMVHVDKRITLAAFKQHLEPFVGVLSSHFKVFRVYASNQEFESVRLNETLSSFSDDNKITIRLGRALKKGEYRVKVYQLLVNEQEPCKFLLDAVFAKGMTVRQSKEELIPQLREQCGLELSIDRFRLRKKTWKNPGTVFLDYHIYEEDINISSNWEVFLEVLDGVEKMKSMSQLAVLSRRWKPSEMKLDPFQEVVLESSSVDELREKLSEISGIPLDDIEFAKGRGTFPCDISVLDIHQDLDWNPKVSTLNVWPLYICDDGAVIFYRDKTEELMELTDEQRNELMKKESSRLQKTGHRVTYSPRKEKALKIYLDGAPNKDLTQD
Procedure, shortened: as §1

USP48 = biological target: T3, USP48 (UniProt Q86UV5)
T3 sequence (whole entry): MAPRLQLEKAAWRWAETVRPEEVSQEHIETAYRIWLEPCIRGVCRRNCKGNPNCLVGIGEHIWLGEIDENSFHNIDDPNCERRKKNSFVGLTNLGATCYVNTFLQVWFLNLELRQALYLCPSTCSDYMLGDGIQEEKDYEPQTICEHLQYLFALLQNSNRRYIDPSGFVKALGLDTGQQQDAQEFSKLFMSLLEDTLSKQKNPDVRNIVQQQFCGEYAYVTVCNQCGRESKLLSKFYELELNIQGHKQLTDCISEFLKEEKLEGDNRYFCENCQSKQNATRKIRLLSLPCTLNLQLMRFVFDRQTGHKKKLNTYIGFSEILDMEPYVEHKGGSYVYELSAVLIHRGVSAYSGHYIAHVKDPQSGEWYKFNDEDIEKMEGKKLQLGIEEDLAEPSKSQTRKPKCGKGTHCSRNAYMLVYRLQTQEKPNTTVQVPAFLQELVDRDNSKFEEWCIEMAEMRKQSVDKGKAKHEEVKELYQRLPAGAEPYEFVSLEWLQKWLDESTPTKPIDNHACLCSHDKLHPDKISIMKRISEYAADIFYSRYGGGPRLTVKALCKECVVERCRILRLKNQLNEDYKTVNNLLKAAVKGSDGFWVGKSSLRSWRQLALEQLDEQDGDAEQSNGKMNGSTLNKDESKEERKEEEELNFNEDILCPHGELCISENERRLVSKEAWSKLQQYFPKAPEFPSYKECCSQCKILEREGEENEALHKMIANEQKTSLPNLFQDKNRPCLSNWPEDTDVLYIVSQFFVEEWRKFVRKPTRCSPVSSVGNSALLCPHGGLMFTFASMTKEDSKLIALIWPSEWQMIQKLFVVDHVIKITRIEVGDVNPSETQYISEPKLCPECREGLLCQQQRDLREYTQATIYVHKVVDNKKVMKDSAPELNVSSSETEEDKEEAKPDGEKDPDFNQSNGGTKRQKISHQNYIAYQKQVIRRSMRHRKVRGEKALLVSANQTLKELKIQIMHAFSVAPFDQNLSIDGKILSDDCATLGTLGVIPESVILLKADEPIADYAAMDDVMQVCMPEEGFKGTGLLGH
Procedure, shortened: as §1

USP5 = biological target: T4, USP5 (UniProt P45974)
T4 sequence (whole entry): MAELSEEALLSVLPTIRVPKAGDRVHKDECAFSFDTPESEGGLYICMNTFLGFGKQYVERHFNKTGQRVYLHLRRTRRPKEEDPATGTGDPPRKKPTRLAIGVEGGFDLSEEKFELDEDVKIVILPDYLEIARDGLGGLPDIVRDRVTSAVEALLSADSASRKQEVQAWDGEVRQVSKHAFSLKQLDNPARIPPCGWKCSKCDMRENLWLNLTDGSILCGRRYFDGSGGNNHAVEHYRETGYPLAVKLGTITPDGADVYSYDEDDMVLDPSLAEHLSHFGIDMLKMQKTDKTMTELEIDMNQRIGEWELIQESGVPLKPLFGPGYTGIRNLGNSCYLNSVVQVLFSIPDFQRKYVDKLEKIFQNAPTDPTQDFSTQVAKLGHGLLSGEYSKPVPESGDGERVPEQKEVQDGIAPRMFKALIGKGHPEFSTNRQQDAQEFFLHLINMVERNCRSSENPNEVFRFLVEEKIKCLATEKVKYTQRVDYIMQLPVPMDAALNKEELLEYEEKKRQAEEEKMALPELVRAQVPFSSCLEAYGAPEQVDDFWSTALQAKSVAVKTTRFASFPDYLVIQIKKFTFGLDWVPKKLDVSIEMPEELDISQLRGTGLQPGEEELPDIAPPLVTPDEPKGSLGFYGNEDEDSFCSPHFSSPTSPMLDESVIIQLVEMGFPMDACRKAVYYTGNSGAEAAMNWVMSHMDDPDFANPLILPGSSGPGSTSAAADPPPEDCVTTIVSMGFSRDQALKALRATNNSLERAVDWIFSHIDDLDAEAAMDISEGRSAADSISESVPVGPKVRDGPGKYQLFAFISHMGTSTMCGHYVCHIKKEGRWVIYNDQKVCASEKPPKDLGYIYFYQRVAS
Procedure, shortened: as §1

USP54 = USP54 (UniProt Q70EL1)
Procedure, shortened: as §1

USP7 = USP7 (UniProt Q93009)
Procedure, shortened: as §1

USP8 = biological target: T5, USP8 (UniProt P40818)
T5 sequence (whole entry): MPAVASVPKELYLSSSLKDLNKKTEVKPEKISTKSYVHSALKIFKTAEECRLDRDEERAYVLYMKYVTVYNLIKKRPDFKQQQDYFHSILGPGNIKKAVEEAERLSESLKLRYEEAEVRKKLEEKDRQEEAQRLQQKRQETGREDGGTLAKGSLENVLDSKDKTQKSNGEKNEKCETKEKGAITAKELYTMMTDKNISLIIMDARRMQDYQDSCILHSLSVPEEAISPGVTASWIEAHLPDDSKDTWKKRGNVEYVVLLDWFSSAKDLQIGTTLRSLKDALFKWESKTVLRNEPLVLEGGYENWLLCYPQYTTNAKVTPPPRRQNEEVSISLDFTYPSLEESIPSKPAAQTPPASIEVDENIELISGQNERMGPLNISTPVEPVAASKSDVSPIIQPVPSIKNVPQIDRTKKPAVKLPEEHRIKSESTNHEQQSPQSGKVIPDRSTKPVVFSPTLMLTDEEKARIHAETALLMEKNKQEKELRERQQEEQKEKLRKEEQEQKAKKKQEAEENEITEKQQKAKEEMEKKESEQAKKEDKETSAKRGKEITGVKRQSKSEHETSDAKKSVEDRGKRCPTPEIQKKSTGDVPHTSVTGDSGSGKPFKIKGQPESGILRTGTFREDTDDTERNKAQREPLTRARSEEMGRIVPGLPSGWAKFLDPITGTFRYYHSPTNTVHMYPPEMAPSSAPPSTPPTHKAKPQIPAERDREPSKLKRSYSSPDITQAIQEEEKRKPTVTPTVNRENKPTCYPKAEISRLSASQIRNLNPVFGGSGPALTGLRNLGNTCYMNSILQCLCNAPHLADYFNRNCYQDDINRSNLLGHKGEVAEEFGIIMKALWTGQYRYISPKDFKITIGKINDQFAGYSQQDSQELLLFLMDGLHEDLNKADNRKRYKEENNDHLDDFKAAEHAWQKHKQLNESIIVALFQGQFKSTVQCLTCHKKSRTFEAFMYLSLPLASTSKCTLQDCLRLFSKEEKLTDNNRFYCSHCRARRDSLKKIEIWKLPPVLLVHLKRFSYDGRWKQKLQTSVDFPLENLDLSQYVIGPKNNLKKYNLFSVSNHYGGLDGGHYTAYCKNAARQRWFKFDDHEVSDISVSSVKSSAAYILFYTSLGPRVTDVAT
Procedure, shortened: as §1

Measured: log2 ratio of Biotin-Ahx-Ub-VS probe labelling

Sequence of USP54 (Q70EL1 whole entry): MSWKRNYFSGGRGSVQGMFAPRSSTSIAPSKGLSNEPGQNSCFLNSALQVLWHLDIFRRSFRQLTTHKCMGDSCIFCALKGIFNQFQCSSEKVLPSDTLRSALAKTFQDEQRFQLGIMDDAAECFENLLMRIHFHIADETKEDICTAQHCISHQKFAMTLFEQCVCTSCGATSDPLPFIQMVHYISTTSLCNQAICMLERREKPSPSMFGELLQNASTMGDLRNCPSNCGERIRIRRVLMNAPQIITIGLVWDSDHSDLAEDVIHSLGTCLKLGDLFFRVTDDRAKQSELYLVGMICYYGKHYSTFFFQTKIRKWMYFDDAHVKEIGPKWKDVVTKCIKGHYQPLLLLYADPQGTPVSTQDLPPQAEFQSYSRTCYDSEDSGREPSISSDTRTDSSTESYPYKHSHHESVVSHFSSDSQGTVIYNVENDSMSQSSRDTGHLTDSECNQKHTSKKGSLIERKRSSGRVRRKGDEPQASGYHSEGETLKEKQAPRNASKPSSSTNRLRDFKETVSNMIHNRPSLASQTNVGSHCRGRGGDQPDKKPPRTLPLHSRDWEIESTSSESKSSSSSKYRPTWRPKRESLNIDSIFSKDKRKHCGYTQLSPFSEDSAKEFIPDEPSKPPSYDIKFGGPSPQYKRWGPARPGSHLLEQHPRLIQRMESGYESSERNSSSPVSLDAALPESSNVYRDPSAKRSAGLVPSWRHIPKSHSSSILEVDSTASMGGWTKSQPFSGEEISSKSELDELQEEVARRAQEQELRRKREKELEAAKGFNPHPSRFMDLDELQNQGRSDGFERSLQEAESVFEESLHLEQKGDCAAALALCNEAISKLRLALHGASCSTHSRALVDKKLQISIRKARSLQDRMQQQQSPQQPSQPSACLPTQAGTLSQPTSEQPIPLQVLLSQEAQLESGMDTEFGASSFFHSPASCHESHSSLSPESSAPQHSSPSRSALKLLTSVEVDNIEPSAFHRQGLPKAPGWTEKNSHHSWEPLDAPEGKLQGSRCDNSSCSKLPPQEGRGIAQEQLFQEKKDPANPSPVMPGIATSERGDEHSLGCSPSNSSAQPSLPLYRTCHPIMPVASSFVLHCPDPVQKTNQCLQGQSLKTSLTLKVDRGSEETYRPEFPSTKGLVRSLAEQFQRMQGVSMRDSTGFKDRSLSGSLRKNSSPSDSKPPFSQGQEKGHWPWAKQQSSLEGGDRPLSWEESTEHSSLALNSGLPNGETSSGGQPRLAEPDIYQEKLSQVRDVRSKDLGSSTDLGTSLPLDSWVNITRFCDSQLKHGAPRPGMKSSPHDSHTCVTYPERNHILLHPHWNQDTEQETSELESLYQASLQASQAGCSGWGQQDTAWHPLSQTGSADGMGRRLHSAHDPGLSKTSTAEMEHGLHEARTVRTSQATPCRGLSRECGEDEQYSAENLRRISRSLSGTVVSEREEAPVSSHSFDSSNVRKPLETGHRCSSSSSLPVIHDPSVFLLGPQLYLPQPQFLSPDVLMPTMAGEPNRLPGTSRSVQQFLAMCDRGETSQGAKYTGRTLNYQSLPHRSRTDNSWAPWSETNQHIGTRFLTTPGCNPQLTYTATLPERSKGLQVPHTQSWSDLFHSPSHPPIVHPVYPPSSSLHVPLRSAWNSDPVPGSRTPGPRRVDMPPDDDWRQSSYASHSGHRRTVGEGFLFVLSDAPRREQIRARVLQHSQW
Sequence of USP46 (P62068 whole entry): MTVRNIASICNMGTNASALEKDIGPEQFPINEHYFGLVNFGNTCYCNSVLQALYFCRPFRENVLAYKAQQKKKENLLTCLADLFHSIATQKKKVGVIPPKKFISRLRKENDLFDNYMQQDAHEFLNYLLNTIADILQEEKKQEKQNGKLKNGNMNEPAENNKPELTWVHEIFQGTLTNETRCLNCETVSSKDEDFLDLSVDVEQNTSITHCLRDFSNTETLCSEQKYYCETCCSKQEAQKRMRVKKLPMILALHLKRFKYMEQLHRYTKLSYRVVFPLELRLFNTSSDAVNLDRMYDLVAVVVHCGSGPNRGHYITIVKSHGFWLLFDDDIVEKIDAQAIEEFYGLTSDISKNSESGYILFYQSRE
Sequence of USP7 (Q93009 whole entry, looked up): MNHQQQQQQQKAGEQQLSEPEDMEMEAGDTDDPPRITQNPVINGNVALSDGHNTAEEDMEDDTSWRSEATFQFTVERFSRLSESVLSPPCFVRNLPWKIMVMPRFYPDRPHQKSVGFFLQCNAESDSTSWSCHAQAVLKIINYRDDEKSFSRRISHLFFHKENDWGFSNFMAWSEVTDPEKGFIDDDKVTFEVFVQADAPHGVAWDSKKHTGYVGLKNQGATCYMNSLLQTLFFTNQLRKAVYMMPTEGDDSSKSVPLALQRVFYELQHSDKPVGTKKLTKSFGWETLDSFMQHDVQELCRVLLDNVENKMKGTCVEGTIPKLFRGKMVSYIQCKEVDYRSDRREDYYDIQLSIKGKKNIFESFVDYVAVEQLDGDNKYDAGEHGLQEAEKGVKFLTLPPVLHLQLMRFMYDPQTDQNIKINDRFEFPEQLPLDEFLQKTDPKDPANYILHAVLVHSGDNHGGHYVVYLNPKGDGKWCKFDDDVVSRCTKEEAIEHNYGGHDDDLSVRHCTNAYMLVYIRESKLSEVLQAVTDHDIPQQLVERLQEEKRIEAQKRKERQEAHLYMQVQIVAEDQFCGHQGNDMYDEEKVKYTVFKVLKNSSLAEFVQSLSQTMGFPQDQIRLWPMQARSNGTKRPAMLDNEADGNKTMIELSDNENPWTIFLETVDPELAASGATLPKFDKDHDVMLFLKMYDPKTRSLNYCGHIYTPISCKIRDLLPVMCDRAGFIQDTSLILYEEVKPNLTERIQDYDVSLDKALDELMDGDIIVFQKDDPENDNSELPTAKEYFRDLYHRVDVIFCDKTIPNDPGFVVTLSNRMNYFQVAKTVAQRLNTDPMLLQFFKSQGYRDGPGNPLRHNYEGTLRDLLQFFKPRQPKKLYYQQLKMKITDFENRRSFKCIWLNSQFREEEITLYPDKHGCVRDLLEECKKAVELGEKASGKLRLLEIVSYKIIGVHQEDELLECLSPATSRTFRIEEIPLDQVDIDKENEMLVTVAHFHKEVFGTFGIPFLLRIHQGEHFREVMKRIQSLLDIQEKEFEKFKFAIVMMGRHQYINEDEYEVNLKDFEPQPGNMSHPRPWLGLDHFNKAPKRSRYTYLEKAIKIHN

Cl.O=C(CCl)N1CCN(Cc2ccccc2)CC1
inactive: USP42 0.128 | USP46 -0.101 | USP47 -0.389 | USP48 -0.499 | USP5 -0.052 | USP54 0.13 | USP7 -0.607 | USP8 -0.333
